# From PubChem BioAssay (EPA / NIEHS)
# Results filed as inconclusive are left out. Activity calls are given as the source filed them. The calls were made as follows: active = hit-call score of the fitted dose curve at least 0.9, where 1 is the maximum; inconclusive = response in the unintended direction; inactive = score below 0.9.
# Assays:
# [1] = biological target: human Beta-secretase (BACE), BACE1 (gene 23621) (UniProt P56817); test: NVS_ENZ_hBACE: NovaScreen (NVS) Enzymatic Assay for human Beta-secretase (BACE) (AID 2283140);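 also: hits are inhibitors that reduce fluorescent substrate signal versus DMSO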
# human Beta-secretase (BACE), BACE1 (gene 23621), sequence (P56817 whole entry, looked up): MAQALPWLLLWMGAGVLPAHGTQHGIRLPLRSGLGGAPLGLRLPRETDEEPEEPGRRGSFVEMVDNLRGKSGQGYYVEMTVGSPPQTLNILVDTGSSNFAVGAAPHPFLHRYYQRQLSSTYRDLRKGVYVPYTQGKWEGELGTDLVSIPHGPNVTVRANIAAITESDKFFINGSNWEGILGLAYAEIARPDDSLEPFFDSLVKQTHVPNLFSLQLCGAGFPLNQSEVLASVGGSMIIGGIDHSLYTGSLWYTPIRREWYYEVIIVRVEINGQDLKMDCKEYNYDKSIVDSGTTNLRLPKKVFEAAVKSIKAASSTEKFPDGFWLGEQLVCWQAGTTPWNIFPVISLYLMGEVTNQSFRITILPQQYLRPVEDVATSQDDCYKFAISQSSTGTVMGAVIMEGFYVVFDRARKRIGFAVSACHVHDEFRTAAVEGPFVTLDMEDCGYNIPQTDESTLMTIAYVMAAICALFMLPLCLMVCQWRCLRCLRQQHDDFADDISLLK
# In short: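 Recombinant BACE1 (SF9 extract) incubated with compound and fluorescent substrate, 1 h. Plates carried positive and DMSO negative controls. Initial single dose 25 uM, duplicate; confirmation by concentration series.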
# [2] = biological target: human AKT serine/threonine Kinase 2 (AKT2), AKT2 (gene 208) (UniProt P31751); test: NVS_ENZ_hAKT2: NovaScreen (NVS) Enzymatic Assay for human AKT serine/threonine Kinase 2 (AKT2) (AID 2283141)
# human AKT serine/threonine Kinase 2 (AKT2), AKT2 (gene 208), sequence (P31751 whole entry, looked up): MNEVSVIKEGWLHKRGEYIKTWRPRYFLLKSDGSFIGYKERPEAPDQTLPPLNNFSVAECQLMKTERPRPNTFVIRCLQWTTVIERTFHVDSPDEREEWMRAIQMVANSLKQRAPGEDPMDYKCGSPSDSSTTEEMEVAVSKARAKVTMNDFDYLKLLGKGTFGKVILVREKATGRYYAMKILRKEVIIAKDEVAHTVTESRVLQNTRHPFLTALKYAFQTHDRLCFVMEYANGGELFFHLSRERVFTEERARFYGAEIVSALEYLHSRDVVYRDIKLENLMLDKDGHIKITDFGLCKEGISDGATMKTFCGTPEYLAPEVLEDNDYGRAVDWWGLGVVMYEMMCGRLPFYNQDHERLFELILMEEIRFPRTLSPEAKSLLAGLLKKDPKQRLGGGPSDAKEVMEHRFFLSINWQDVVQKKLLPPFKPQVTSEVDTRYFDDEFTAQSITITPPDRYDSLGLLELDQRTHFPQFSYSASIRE
# In short: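 Cell-free fluorescence/electrophoretic mobility shift readout of recombinant human AKT2 activity, 1 h after chemical dosing. Duplicate primary screen at 25 uM, then singleton concentration-response up to 50 uM; loss of signal versus DMSO baseline.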
# [3] = biological target: human Caspase 8 (CASP8), CASP8 (gene 841) (UniProt Q14790); test: NVS_ENZ_hCASP8: NovaScreen (NVS) Enzymatic Assay for human Caspase 8 (CASP8) (AID 2283146)
# In short: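 E. coli-expressed enzyme was used in a cell-free fluorogenic substrate assay read 1 h after dosing. Loss of signal was scored relative to DMSO, and the primary screen was run in duplicate at 25 uM.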
# [4] = biological target: Mitogen-activated protein kinase 3 (Homo sapiens) (UniProt P27361); test: NVS_ENZ_hMAPK3: NovaScreen (NVS) Enzymatic Assay for human Mitogen-Activated Protein Kinase 3 (MAPK 3) (AID 2283177)
# Mitogen-activated protein kinase 3 (Homo sapiens), sequence (P27361 whole entry, looked up): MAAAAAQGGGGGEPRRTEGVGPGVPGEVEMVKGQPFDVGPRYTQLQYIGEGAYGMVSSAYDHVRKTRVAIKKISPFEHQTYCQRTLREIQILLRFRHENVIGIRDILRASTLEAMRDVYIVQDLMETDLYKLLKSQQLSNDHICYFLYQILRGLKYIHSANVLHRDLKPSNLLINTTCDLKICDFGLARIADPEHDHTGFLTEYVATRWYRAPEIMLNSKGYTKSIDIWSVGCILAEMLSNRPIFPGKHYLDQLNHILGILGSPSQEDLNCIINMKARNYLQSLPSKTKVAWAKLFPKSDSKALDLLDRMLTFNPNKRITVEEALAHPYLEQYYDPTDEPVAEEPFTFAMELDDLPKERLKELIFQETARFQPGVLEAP
# In short: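 Cell-free enzymatic assay with recombinant protein and specific substrate; fluorescence and electrophoretic mobility shift read-out 1 h after dosing. Primary screen duplicate at 25 uM; actives then run in concentration-response up to 50 uM, loss of signal versus DMSO.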
# [5] = biological target: human Acid Phosphatase 1 (ACP1), ACP1 (gene 52) (UniProt P24666); test: NVS_ENZ_hACP1: NovaScreen (NVS) Enzymatic Assay for human Acid Phosphatase 1 (ACP1) (AID 2283136)
# human Acid Phosphatase 1 (ACP1), ACP1 (gene 52), sequence (P24666 whole entry, looked up): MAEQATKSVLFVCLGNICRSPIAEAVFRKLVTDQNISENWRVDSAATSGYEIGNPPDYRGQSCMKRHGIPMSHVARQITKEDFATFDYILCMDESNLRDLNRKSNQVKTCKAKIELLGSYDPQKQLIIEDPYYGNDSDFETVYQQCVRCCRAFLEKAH
# In short: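 Recombinant enzyme expressed in Sf9 cells, tested cell-free; activity read by fluorescence with electrophoretic mobility shift separation of substrate and product, 1.5 h after dosing. Primary screen in duplicate at 25 uM, actives then run in concentration series; loss of signal versus DMSO.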
# [6] = biological target: human AKT serine/threonine Kinase 1 (AKT1), AKT1 (gene 207) (UniProt P31749); test: NVS_ENZ_hAKT1: NovaScreen (NVS) Enzymatic Assay for human AKT serine/threonine Kinase 1 (AKT1) (AID 2283138)
# human AKT serine/threonine Kinase 1 (AKT1), AKT1 (gene 207), sequence (P31749 whole entry, looked up): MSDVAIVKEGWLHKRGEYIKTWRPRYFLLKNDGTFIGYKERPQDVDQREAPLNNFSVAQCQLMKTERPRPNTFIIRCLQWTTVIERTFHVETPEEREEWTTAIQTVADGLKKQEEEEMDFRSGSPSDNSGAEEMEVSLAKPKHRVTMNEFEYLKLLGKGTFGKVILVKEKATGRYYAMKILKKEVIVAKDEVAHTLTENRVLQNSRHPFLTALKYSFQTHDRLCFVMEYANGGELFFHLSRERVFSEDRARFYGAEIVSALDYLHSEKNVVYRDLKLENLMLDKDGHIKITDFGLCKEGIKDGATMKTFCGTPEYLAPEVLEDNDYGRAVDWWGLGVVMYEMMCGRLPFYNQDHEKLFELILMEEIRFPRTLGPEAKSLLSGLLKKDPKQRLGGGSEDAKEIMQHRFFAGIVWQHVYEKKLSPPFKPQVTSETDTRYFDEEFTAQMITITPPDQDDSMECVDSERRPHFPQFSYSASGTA
# In short: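 Signal loss relative to DMSO, measured by fluorescence after electrophoretic separation of substrate and product, indicates inhibition of recombinant enzyme. Readings at 1 h; screening at 25 uM, follow-up curves up to 50 uM.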
# [7] = biological target: human Colony Stimulating Factor 1 Receptor (CSF1R), CSF1R (gene 1436) (UniProt P07333); test: NVS_ENZ_hCSF1R: NovaScreen (NVS) Enzymatic Assay for human Colony Stimulating Factor 1 Receptor (CSF1R) (AID 2283150)
# human Colony Stimulating Factor 1 Receptor (CSF1R), CSF1R (gene 1436), sequence (P07333 whole entry, looked up): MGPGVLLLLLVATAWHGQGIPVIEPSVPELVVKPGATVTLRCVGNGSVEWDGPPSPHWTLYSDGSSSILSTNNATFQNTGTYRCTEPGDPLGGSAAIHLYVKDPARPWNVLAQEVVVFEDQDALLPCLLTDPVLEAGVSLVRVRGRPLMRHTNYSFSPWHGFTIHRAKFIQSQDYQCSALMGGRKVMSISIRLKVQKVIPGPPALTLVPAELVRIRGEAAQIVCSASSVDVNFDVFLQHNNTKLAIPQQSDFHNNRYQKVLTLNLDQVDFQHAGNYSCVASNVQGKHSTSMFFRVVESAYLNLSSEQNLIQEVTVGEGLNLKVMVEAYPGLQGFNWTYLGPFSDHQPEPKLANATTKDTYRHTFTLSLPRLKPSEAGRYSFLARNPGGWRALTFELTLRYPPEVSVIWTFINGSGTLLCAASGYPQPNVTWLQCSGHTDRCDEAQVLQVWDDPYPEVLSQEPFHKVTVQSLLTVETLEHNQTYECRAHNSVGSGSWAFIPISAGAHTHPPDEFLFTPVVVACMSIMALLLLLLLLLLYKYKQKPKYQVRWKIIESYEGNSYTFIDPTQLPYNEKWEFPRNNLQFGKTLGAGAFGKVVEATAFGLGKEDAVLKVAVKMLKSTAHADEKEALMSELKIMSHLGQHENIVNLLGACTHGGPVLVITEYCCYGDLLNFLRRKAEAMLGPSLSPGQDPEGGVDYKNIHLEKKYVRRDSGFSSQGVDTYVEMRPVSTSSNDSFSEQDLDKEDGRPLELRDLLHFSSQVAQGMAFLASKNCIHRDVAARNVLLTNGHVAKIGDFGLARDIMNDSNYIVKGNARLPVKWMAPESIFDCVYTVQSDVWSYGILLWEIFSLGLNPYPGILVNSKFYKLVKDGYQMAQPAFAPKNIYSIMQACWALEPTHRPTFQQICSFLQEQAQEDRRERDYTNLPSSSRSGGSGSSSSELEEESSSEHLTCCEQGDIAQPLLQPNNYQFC
# In short: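 Cell-free recombinant human CSF1R kinase with fluorescent substrate, product separated by electrophoretic mobility shift; read 1 h after dosing. Primary screen at 25 uM in duplicate, actives then in concentration-response up to 50 uM, relative to DMSO.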
# [8] = biological target: human Ephrin type-A Receptor 1 (EphA1), EPHA1 (gene 2041) (UniProt P21709); test: NVS_ENZ_hEphA1: NovaScreen (NVS) Enzymatic Assay for human Ephrin type-A Receptor 1 (EphA1) (AID 2283158);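 also: activity is signal loss versus DMSO meaning EphA1 kinase inhibition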
# human Ephrin type-A Receptor 1 (EphA1), EPHA1 (gene 2041), sequence (P21709 whole entry, looked up): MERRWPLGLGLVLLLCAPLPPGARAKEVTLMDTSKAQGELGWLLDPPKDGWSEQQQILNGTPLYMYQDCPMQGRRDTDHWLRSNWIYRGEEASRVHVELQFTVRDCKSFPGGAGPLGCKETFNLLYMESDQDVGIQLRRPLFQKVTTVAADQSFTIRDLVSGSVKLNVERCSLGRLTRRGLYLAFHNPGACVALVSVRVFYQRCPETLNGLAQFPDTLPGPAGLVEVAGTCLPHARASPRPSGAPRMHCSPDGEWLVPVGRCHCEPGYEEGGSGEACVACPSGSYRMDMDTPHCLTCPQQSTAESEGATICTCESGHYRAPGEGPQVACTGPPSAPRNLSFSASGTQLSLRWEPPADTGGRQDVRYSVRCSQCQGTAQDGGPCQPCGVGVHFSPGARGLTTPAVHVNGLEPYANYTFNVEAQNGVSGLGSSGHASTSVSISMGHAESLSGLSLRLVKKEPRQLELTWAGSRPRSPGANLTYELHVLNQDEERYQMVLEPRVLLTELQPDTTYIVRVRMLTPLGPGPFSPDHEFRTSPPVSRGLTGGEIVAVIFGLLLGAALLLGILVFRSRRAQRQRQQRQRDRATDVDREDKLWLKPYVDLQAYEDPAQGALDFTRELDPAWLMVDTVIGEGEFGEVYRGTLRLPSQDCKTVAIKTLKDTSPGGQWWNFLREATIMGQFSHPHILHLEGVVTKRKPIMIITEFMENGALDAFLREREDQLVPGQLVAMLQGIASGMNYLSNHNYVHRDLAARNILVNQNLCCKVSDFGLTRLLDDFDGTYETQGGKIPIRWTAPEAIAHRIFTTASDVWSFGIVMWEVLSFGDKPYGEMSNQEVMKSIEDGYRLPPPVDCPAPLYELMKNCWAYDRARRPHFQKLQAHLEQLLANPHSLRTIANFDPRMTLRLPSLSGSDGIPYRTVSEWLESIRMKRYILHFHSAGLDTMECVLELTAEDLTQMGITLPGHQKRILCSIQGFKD
# In short: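 Biochemical kinase assay run cell-free; 1 h incubation; readout is fluorescence with mobility-shift separation of product. Concentration-response up to 50 uM for actives from a 25 uM screen.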
# [9] = biological target: human FYN Proto-Oncogene, Src family Tyrosine Kinase (Fyn), FYN (gene 2534) (UniProt P06241); test: NVS_ENZ_hFyn: NovaScreen (NVS) Enzymatic Assay for human FYN Proto-Oncogene, Src family Tyrosine Kinase (Fyn) (AID 2283161)
# In short: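 Recombinant enzyme with fluorescent substrate, product separated by electrophoretic mobility shift; read 1 h after dosing. Duplicate 25 uM single-point screen, actives retested in concentration series; loss of signal vs DMSO.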
# [10] = biological target: Histone deacetylase 3 (Homo sapiens) (UniProt O15379); test: NVS_ENZ_hHDAC3: NovaScreen (NVS) Enzymatic Assay for human Histone Deacetylase 3 (HDAC3) (AID 2283163)
# In short: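 Recombinant human HDAC3 with fluorescent substrate, 1 h after dosing; product separated from substrate by electrophoretic mobility shift and read by fluorescence. Primary screen at 25 uM in duplicate; actives (e.g. ≥30% inhibition) retested in concentration-response up to 50 uM.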
# [11] = biological target: human c-Jun N-terminal Kinases (JNK2), MAPK9 (gene 5601) (UniProt P45984); test: NVS_ENZ_hJNK2: NovaScreen (NVS) Enzymatic Assay for human c-Jun N-terminal Kinases (JNK2) (AID 2283171)
# In short: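 Cell-free recombinant human JNK2 activity assay; fluorescent substrate and product separated by electrophoretic mobility shift, read 1 h after dosing. Primary duplicate screen at 25 uM; actives run in concentration-response up to 50 uM, relative to DMSO.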
# [12] = biological target: human LYN Proto-Oncogene, Src family Tyrosine Kinase (LynA), LYN (gene 4067) (UniProt P07948); test: NVS_ENZ_hLynA: NovaScreen (NVS) Enzymatic Assay for human LYN Proto-Oncogene, Src family Tyrosine Kinase (LynA) (AID 2283173)
# human LYN Proto-Oncogene, Src family Tyrosine Kinase (LynA), LYN (gene 4067), sequence (P07948 whole entry, looked up): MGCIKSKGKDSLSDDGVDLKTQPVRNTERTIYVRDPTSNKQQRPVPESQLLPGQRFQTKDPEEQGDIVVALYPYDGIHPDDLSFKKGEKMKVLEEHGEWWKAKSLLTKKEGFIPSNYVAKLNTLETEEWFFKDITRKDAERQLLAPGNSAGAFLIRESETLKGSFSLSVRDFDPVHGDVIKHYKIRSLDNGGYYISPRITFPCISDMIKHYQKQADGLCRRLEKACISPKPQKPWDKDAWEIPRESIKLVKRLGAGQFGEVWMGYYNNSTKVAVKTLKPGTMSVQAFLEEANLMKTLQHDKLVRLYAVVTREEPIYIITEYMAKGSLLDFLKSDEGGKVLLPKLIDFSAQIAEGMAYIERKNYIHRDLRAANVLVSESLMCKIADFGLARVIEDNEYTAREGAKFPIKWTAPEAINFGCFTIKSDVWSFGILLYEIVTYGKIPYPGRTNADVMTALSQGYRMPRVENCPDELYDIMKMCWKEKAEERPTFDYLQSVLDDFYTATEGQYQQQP
# In short: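 Recombinant kinase with fluorescent substrate; product separated from substrate by electrophoretic mobility shift and read 1 h after dosing. Duplicate screen at 25 uM, then concentration-response up to 50 uM; activity scored as signal loss against DMSO.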
# [13] = biological target: human Caspase 5 (CASP5), CASP5 (gene 838) (UniProt P51878); test: NVS_ENZ_hCASP5: NovaScreen (NVS) Enzymatic Assay for human Caspase 5 (CASP5) (AID 2283137)
# human Caspase 5 (CASP5), CASP5 (gene 838), sequence (P51878 whole entry, looked up): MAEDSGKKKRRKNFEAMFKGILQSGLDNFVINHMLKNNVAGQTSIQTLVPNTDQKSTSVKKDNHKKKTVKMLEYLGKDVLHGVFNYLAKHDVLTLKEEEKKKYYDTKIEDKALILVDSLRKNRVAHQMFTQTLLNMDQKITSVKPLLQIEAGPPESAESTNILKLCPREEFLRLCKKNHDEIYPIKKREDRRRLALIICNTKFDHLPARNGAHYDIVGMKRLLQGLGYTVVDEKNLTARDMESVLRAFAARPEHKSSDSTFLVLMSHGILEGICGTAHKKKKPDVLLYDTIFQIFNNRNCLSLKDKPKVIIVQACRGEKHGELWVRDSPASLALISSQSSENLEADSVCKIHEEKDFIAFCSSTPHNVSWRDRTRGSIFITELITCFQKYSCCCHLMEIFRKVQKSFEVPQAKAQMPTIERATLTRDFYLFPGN
# In short: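 Cell-free protease assay with bacterially expressed CASP5 and a fluorescent substrate, measured at 2 h. Values fitted relative to DMSO as baseline, from concentration-response series topping at 50 uM.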
# [14] = biological target: human Caspase 4 (CASP4), CASP4 (gene 837) (UniProt P49662); test: NVS_ENZ_hCASP4: NovaScreen (NVS) Enzymatic Assay for human Caspase 4 (CASP4) (AID 2283143)
# In short: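 The cell-free assay used E. coli-expressed enzyme with a fluorogenic substrate, read 2 h after dosing. Signal loss was scored versus DMSO. Screening was in duplicate at 25 uM, then singleton concentration-response up to 50 uM.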
# [15] = biological target: human Elastase, ELANE (gene 1991) (UniProt P08246); test: NVS_ENZ_hElastase: NovaScreen (NVS) Enzymatic Assay for human Elastase (AID 2283153)
# In short: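 Cell-free elastase from human neutrophils, 1.5 h after dosing, activity read by absorbance. Primary screen in duplicate at 25 uM; hits (e.g., 30% inhibition) rerun in singleton concentration-response up to 50 uM, fitted versus DMSO.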
# CDK2 (gene 1017) = CDK2 (gene 1017) (UniProt P24941); test: NVS_ENZ_hCDK2: NovaScreen (NVS) Enzymatic Assay for human Cyclin-Cependent Kinase 2 (CDK2) (AID 2283144)
# In short: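 Cell-free recombinant human CDK2 with fluorescent substrate, product separated by electrophoretic mobility shift; 1 hr read. Primary screen at 25 uM in duplicate, actives retested in concentration-response up to 50 uM; loss of signal versus DMSO.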
# [16] = biological target: human Dual Specificity Protein Phosphatase 3 (DUSP3), DUSP3 (gene 1845) (UniProt P51452); test: NVS_ENZ_hDUSP3: NovaScreen (NVS) Enzymatic Assay for human Dual Specificity Protein Phosphatase 3 (DUSP3) (AID 2283152);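 also: phosphatase activity of recombinant human DUSP3 on a fluorogenic substrate without cells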
# In short: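 Cell-free assay with recombinant human DUSP3 and fluorogenic substrate, read by fluorescence intensity. Primary screen ran duplicate at 25 uM; actives followed up in concentration series; loss of signal versus DMSO scored.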
# [17] = biological target: human Janus Kinase 2 (Jak2), JAK2 (gene 3717) (UniProt O60674); test: NVS_ENZ_hJak2: NovaScreen (NVS) Enzymatic Assay for human Janus Kinase 2 (Jak2) (AID 2283169)
# In short: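 Cell-free recombinant human JAK2 enzyme activity assay, fluorescence/electrophoretic mobility shift read 1 h after dosing. Screened in duplicate at 25 uM, then concentration-response up to 50 uM; activity as signal loss relative to DMSO.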
smiles,measurement,setting,value
O=C1CCC(N2C(=O)c3ccccc3C2=O)C(=O)N1 (configuration not stated),outcome,[1],inactive
Cc1c(-c2cccnc2)c2ccccc2n1CCCCC(=O)O,outcome,[1],inactive
CC[C@H](C)C(=O)O[C@H]1C[C@@H](C)C=C2C=C[C@H](C)[C@H](CC[C@@H]3C[C@@H](O)CC(=O)O3)[C@H]21,outcome,[2],inactive
same,outcome,[3],inactive
same,outcome,[4],inactive
Cc1ccc(N)cc1O,outcome,[5],inactive
same,outcome,[6],inactive
same,outcome,[7],inactive
same,outcome,[8],inactive
same,outcome,[9],inactive
same,outcome,[10],inactive
same,outcome,[11],inactive
same,outcome,[12],inactive
same,AC50,[4],20.1 µM (active)
O=P(OC(CCl)CCl)(OC(CCl)CCl)OC(CCl)CCl,outcome,[5],inactive
same,outcome,[13],inactive
same,AC50,[1],8.73 µM (active)
Cn1cnc([N+](=O)[O-])c1Sc1ncnc2nc[nH]c12,outcome,[6],inactive
same,outcome,[2],inactive
CCCCCCc1ccc(O)cc1O,outcome,[1],inactive
CCc1cc(SCc2sc(-c3ccc(C(F)(F)F)cc3)nc2CN2CCN(c3ccc(OC)cc3)CC2)ccc1OCC(=O)O,AC50,[13],2.35 µM (active)
same,outcome,[14],inactive
same,AC50,[15],2.7 µM (active)
O=C(O)c1cc(N=Nc2ccc(S(=O)(=O)Nc3ccccn3)cc2)ccc1O,outcome,[5],inactive
same,outcome,[6],inactive
same,outcome,CDK2 (gene 1017),inactive
same,outcome,[7],inactive
same,AC50,[16],14 µM (active)
same,outcome,[8],inactive
same,outcome,[17],inactive
same,outcome,[11],inactive
C=CCCCCCCCCC(=O)O,outcome,CDK2 (gene 1017),inactive
Nc1nc2ncc(CNc3ccc(C(=O)N[C@@H](CCC(=O)O)C(=O)O)cc3)nc2c(=O)[nH]1,outcome,[5],inactive
same,outcome,[1],inactive
O=C(O)c1cccc(Oc2ccccc2)c1,outcome,[6],inactive
same,outcome,[12],inactive
CCOCCOCCOCCO,outcome,[6],inactive
COc1ccc2sc(C(=O)Nc3nnn[nH]3)c(OC(C)C)c2c1,AC50,CDK2 (gene 1017),10.1 µM (active)
same,outcome,[7],inactive
same,outcome,[15],inactive
same,outcome,[8],inactive
same,AC50,[17],8.74 µM (active)
